Rows were chosen to be rich in hits. Some 0.68% of all compounds tested hit in one or more screens of this group.
RE007 growth inh = less growth of the S. pombe RE007 Vpr strain. S. pombe RE007 Vpr strain, BacTiter-Glo ATP luminescence, 24 h. Potency, µM (top dose mostly 92.2 µM), hits mostly inhibitors. hit rate 0.21% among 360,000. AID 651644; active = well fitted falling curve with a large enough effect; inconclusive = small, poorly fitted or top-dose-only effect; inactive = no such curve, though single readings can be large or run the other way; also: nearly all actives have a fitted effect of over 50% in size
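Fission yeast RE007 carrying one integrated HIV-1 vpr copy, seeded at OD 0.01 in PMG+AL medium with 23 nL pinned compound. Grown 24 h at 30 degrees; viability read by BacTiter-Glo luminescence after 5 min.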
TbPYK inhibitor = blocks Trypanosoma brucei pyruvate kinase; Q57TT1; TbPYK enzyme, Kinase-Glo Plus ATP luminescence, 45 min; Potency, µM (titrated, usually from 76.8 µM), actives largely listed as inhibitors; hit rate 0.12% among 410,000; AID 624173; also: nearly all actives have a fitted effect of over 50% in size
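Enzyme and substrate buffer are dispensed first and compound is pin-transferred. ADP at 130 uM final then starts the reaction, which runs 45 min at room temperature. Detection reagent is added for 10 min before luminescence is imaged.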
LmPK inhibitor = inhibitors of Leishmania mexicana pyruvate kinase; Q27686; purified LmPK, Kinase-Glo ATP luminescence, 1 h; Potency, µM (doses to about 57.5 µM), usual class: inhibitors; hit rate 0.37% among 290,000; AID 1721
Target sequence (Q27686 whole entry, looked up): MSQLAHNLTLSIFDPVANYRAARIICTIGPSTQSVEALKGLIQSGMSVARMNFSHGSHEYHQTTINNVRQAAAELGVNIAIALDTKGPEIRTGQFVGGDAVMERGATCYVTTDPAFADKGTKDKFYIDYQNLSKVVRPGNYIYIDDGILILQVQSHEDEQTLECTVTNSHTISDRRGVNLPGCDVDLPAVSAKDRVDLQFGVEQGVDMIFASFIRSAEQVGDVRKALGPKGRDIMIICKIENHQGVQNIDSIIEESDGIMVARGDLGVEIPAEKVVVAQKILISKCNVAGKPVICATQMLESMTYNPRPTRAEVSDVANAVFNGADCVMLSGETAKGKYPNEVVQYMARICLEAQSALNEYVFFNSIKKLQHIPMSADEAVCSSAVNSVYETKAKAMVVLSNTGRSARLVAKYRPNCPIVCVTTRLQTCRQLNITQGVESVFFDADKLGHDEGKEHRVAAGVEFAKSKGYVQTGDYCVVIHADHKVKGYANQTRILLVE
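In 50 mM imidazole pH 7.2 with 7 mM MgCl2, LmPK (0.1 nM) turned over PEP (0.5 mM) and ADP (0.1 mM) for 1 h at room temperature. Luciferase read-out of ATP.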
AMA1 RON2 block = AMA1-RON2 (P. falciparum) interaction inhibition; AlphaScreen AMA1-biotinylated RON2 peptide binding; Potency, µM (highest dose often 58.2 µM), most hits filed as inhibitors; hit rate 0.2% among 360,000; also: nearly all actives have a fitted effect of over 45% in size
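AMA1 (3D7) with his tag at 25 nM final met compounds first, then biotinylated RON2 peptide at 25 nM; detection used donor plus acceptor beads, 10 µg/mL apiece, read by AlphaScreen after 30 min at room temperature.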
Of the large screens only hits and unclear results are named; the others gave an inactive call. Unless noted, calls follow the shape of the dose curve; as a rule, active = well fitted curve in the direction sought with a large enough effect; inconclusive = small, poorly fitted or top-dose-only effect, or another doubt; inactive = no such curve, though single readings can be large; an effect the other way counts as inactive or inconclusive.

Cn1ccc2c(-c3ccc(C(=O)O)cc3)cc3c(c21)C1CCC3C1 (stereo not given)	RE007 growth inh 44.7µM (no result: LmPK inhibitor)
NS(=O)(=O)c1ccc(CCNC(=O)CNCCc2ccccc2)cc1	AMA1 RON2 block 39.8µM
Cc1ccc(-c2cc(C(=O)NN3CCOCC3)c3cc(Br)ccc3n2)o1	none
COc1cc(-c2n[nH]c(=S)n2/N=C/c2cccn2C)cc(OC)c1OC	TbPYK inhibitor inconclusive, LmPK inhibitor 7.9µM
CCOC(=O)C1=Nc2ccccc2C1=[N+]=[N-]	RE007 growth inh 0.25µM
Nc1ccc(O)c2c1C(=O)c1ccccc1C2=O	RE007 growth inh inconclusive, AMA1 RON2 block 7.08µM
O=C1C(Cl)=C(Nc2ccccc2)C(=O)c2ccccc21	none
O=C(Nc1ccc(NC(=O)C2CC2)nc1)c1ccccn1	LmPK inhibitor 14.1µM
Cc1cccc(C(=O)OCC(=O)NN2C(=O)NC3(CCC(C)CC3)C2=O)c1O (stereo not given)	RE007 growth inh inconclusive (no result: LmPK inhibitor)
CCOC(=O)CNC(=O)c1sc(NC(=O)c2cccc(F)c2)nc1C	none
CCOC(=O)c1ccc(S(=O)(=O)N2CCN(C/C=C/c3ccccc3)CC2)cc1	none (no result: LmPK inhibitor)
N#Cc1c2n(c3c(=S)nc[nH]c13)CCCCC2	TbPYK inhibitor inconclusive, LmPK inhibitor 22µM
CC(C)C(=O)NC(c1ccco1)c1ccc2cccnc2c1O (stereo not given)	AMA1 RON2 block 20µM
Cc1cc(C(=O)N/N=C/c2ccncc2)c(C)o1	LmPK inhibitor inconclusive
Nc1nc(NC(=O)CCCC(=O)O)nn1-c1ccccc1	none
CCOC(=O)[C@]12Cc3cc(Cl)ccc3[C@H]1N(C)C(=O)c1cc(OC)ccc12	none (no result: LmPK inhibitor)
NC(=O)C1CCN(C(=O)CN2CCN(c3cccc(C(F)(F)F)c3)CC2)CC1	none
Cc1ccc(/C=C2\Sc3ccccc3C2=O)s1	LmPK inhibitor 11µM, AMA1 RON2 block inconclusive
COc1ccc(N2CCN(S(=O)(=O)c3c(C)[nH]c(=O)[nH]c3=O)CC2)cc1	none (no result: RE007 growth inh, LmPK inhibitor, AMA1 RON2 block)
CN(C)c1ccc2c(c1[N+](=O)[O-])Cc1ccccc1-2	AMA1 RON2 block 10µM (no result: LmPK inhibitor)
O=C(CNCCC1=CCCCC1)Nc1ccc(N2CCCCCC2)cc1	AMA1 RON2 block 35µM
Cc1ccc2nc(Cl)c3nnnn3c2c1	RE007 growth inh 25µM
Cc1ccc(OCCCn2cc(C#N)c3ccccc32)cc1	none
COc1ccc(CN2CCN(Cc3ccco3)CC2)cc1	none
COc1ccc(-c2cc3nc(C)c(CCC(=O)NCc4ccccc4Cl)c(C)n3n2)c(OC)c1	none (no result: RE007 growth inh, LmPK inhibitor, AMA1 RON2 block)
O=c1c(O)cccc2cc(O)c(O)c(O)c12	RE007 growth inh inconclusive, AMA1 RON2 block 2.5µM
N=C1SCC(=O)N1c1ncc(Cc2ccc(F)cc2)s1	RE007 growth inh 28µM
Cc1cccc(NC(=O)CN2C(=O)CSC2=O)c1	none
Nc1nc(N2CCCCC2)nc2ccccc12	none
Cc1cc(C(=O)CSc2cccc[n+]2[O-])c(C)n1-c1ccc(Br)cc1	none (no result: RE007 growth inh, TbPYK inhibitor, AMA1 RON2 block)
COc1ccc(NC(=O)C2CCCO2)cc1 (stereo not given)	none
CCOC(=O)[C@]12Cc3cc(Cl)ccc3[C@H]1N(C1CCCCC1)C(=O)c1cc(OC)ccc12	RE007 growth inh 63.1µM (no result: LmPK inhibitor)
Cc1ccc(N=Cc2c(C)[nH]n(-c3nc4ccccc4[nH]3)c2=O)cc1	RE007 growth inh 3.16µM, TbPYK inhibitor inconclusive, LmPK inhibitor 25.1µM
S=c1[nH]c(-c2ccccc2)cn1/N=C/c1ccc(Br)cc1	none
COCCCNC1=C(Cl)C(=O)c2ccccc2C1=O	RE007 growth inh inconclusive
COc1ccc(C(=O)Nc2cc(OC)cc(OC)c2)cc1	LmPK inhibitor 14µM
O=C(O)c1cc(/C=C/c2ccc(N3CCOCC3)cc2)nc2ccccc12	RE007 growth inh 15.8µM, LmPK inhibitor inconclusive
O=C(Nc1ccc(-c2nc3ccccc3o2)cc1)C1CCCO1 (stereo not given)	RE007 growth inh inconclusive, LmPK inhibitor 15.8µM
O=C(Nc1cccc(Cl)c1)c1cc(N=Nc2ccc([N+](=O)[O-])cc2Cl)ccc1O	TbPYK inhibitor inconclusive, LmPK inhibitor 14.1µM
Cc1ccc(NC(=S)c2nc3ccccc3s2)cc1	AMA1 RON2 block 10µM
O=C(Nc1cccc(-c2nc3ccccc3[nH]2)c1)c1ccccc1F	none (no result: RE007 growth inh, LmPK inhibitor, AMA1 RON2 block)
Cc1cc(C)n(C(=O)CNc2cccc(Cl)c2C)n1	none
O=C(O)c1ccc(/C=N/n2cc(-c3ccccc3)[nH]c2=S)cc1	TbPYK inhibitor inconclusive, LmPK inhibitor 14.1µM
O=c1c2c(-c3ccccc3)csc2ncn1/N=C/c1cccc([N+](=O)[O-])c1O	LmPK inhibitor inconclusive, AMA1 RON2 block 20µM
CCc1ccc2oc(-c3cc(N)ccc3Cl)nc2c1	RE007 growth inh 16µM
c1csc(-c2nc3ccccc3[nH]2)c1	LmPK inhibitor inconclusive
O=C(CSc1nnc2c(n1)[nH]c1ccccc12)OCc1ccccc1	none
CCN(CC)c1ccc(/C=N/NC(=O)c2ccoc2C)cc1	TbPYK inhibitor inconclusive, LmPK inhibitor 14.1µM
COc1cccc(/C=N/NC(=O)c2ccoc2C)c1	LmPK inhibitor 12.6µM
CC1(C)OC(=O)C(=NNc2ccccc2[N+](=O)[O-])C(=O)O1	RE007 growth inh 35µM
CCc1ccc2oc(-c3cc(N)ccc3O)nc2c1	RE007 growth inh inconclusive, LmPK inhibitor inconclusive
Cc1ccc(-c2nc3ccccc3[nH]2)s1	RE007 growth inh 20µM, TbPYK inhibitor inconclusive, LmPK inhibitor 15.8µM
Oc1ccc(/C=N/n2c(-c3ccccc3)n[nH]c2=S)cc1Br	LmPK inhibitor inconclusive
COc1ccc(-n2c3c(cc(C(=O)NCc4ccco4)c2=O)C(=O)CC(C)(C)C3)cc1	none
CCCOc1ccc(N2C(=O)CC(SCC(N)C(=O)OCC)C2=O)cc1 (stereo not given)	RE007 growth inh inconclusive
O=C(OCC(=O)N1CCN(C(=O)c2ccco2)CC1)c1cc(-c2ccco2)nc2ccccc12	TbPYK inhibitor inconclusive, AMA1 RON2 block 21.2µM
Cc1ccc(NC(=S)NCC23C=CC(O2)C2C(=O)N(c4ccc(C)cc4)C(=O)C23)cc1 (stereo not given)	RE007 growth inh 8.91µM
Cc1cccc(OCCCN2CCOCC2)c1	none
CNc1ccc(C=C2C=Cc3ccccc32)cc1	RE007 growth inh inconclusive, AMA1 RON2 block 25.1µM (no result: LmPK inhibitor)
Cc1cccc(N2C(=O)/C(=C\c3ccc(C(=O)O)cc3)c3ccccc3C2=O)c1	none
CC1(C)OC(=O)C(=NNc2ccccc2)C(=O)O1	none
COc1ccccc1CCNS(=O)(=O)c1ccc(C(=O)O)n1C	none
CCOC(=O)[C@]12Cc3ccc(C)cc3[C@H]1N(C1CCCCC1)C(=O)c1cc(OC)ccc12	RE007 growth inh 15.8µM (no result: LmPK inhibitor)
CCCOc1ccc(N2C(=O)CC(N(Cc3ccccc3)N=O)C2=O)cc1 (stereo not given)	none
CCC(/C=C1\Sc2ccc(OC)cc2N1CCO)=C\c1sc2ccc(OC)cc2[n+]1CCO	RE007 growth inh inconclusive, TbPYK inhibitor inconclusive, LmPK inhibitor 14.1µM

Bioassay records (PubChem)
